High-throughput results: PubChem, National Center for Advancing Translational Sciences (NCATS)
KB-3-1 tox – KB-3-1 parental cell cytotoxicity. KB-3-1 viability, CellTiter-Glo ATP luminescence, 72 h. 400,000 tested, 1.4% active. Potency, µM (titrated, usually from 46.1 µM), usual class: cytotoxic; further: nearly all actives have a fitted effect of over 60% in size
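KB-3-1 parental drug-naive adenocarcinoma cells in DMEM/10% FBS, incubated 72 h at 37 C with pin-transferred compounds across a concentration series. Viability by CellTiter-Glo luminescence; concentration-response curves fitted after normalization.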
MCF10A rereplic – DNA re-replication induction in MCF 10a cells. Potency, µM (doses to about 46.1 µM), usual class: activators. 350,000 tested, 2.9% active. AID 624296. MCF 10A DNA re-replication, Hoechst nuclear intensity, 48 h; further: nearly all actives have a fitted effect of over 50% in size
SW480 rerep – induces DNA re-replication in SW480 colon adenocarcinoma cells; SW480 DNA re-replication, Hoechst DNA content imaging, 48 h; Potency, µM (top dose mostly 46.1 µM), most hits filed as activators; 340,000 tested, 1.8% active; AID 624297; further: nearly all actives have a fitted effect of over 55% in size
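Compounds, transferred as 23 nL by pin tool, were incubated with cells for 48 hr; DNA content per nucleus was then quantified by Hoechst staining and fluorescence plate imaging.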
PTAP TSG101 blk – blocks PTAP/TSG101 interaction to inhibit HIV-1 budding; 340,000 tested, under 10 active; AID 493005; Q99816; Potency, µM (series often up to 115 µM), actives largely listed as inhibitors; Fluorescence polarization, FITC-PTAP peptide / Tsg101 binding; active means well fitted inhibition curve with a large enough effect in the main read-out, with a control signal flat, not every such curve was filed as active; inconclusive means small, poorly fitted or top-dose-only effect, or effect the other way, or a change in a side signal; inactive means no such curve, though single readings can be large or run the other way
Target sequence (Q99816 whole entry, looked up): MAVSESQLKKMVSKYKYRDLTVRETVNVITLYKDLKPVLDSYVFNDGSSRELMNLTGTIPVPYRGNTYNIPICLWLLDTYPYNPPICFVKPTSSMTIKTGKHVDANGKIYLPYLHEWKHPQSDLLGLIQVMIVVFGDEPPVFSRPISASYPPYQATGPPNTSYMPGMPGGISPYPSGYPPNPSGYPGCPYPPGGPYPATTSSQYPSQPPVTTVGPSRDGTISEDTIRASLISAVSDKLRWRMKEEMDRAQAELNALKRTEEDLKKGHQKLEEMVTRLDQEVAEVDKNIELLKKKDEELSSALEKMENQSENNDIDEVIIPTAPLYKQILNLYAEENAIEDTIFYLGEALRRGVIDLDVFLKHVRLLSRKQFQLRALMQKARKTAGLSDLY
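FP read-out: FITC-PTAP peptide, 50 nM final, binding Tsg101 binding domain, 10 uM final; 20 min, r.t.; 10 mM HEPES pH 7.5, 0.15 M NaCl, 0.01% Tween 20, 3 mM EDTA, 0.1 mM TCEP.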
KB-V1 MDR tox – kills drug-selected multidrug resistant KB-V1 cells; KB-V1 MDR cells viability, CellTiter-Glo, 72 h; Potency, µM (top dose mostly 46.1 µM), hits mostly cytotoxic; 400,000 tested, 3.4% active; AID 1347076; further: nearly all actives have a fitted effect of over 60% in size
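KB-V1, DMEM (no phenol red) + 10% FBS; cpd pin-transferred, titration series; 72 h, 37 degrees C; CellTiter-Glo, luminescence. Data normalized, curve-fit.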
RGS4 inh – human RGS4 inhibition | Transcreener GDP fluorescence polarization, RGS4-accelerated GTP hydrolysis | 390,000 tested, 0.039% active | Potency, µM (top dose mostly 114 µM), most hits filed as inhibitors; further: nearly all actives have a fitted effect of over 75% in size
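MLSMR compounds (23 nl, pin-transferred) preincubated 10 min at room temperature with a 500nM (2x) first reagent, then RGS4 at 900nM (2x) plus Transcreener GDP mix added; fluorescence polarization (620/688 nm) read before and after 90 min at 30 °C.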
Numbers stand for hits; – = inactive; ? = inconclusive; · = no result shown; [ ] = dose if it differs, or a comment. A selection: hits, their analogues and other compounds. The true share with any hit is near 6.6%. Unless noted, the call rests on the fitted dose curve; in most records, active means well fitted curve in the direction sought with a large enough effect; inconclusive means small, poorly fitted or top-dose-only effect, or another doubt; inactive means no such curve, though single readings can be large; an effect the other way counts as inactive or inconclusive.

SMILES | KB-3-1 tox | MCF10A rereplic | SW480 rerep | PTAP TSG101 blk | KB-V1 MDR tox | RGS4 inh
COc1ccccc1NC(=O)c1cc2c(=O)oc3ccc(C)cc3c2s1 | · | · | · | · | · | –
COc1ccc(-c2nc(CSCC(=O)NC3CCCc4ccccc43)c(C)o2)cc1 (stereo unspecified) | – | 16µM | – | – | ? | –
CCOc1ccccc1NC(=O)c1nnn(CC(=O)Nc2ccccc2CC)c1N | – | · | · | · | – | –
Cc1ccc(NC(=O)CSC2=NCCN2)cc1 | – | 21µM | – | – | – | –
COc1ccc(NC(=O)c2c(NC(=O)C(F)(F)F)sc3c2CCCCC3)cc1 | – | · | · | · | – | –
CCc1ccc2[nH]c(=O)c(CN(Cc3nnnn3C3CCCC3)C3CCCCC3)cc2c1 | – | – | – | – | – | –
COc1ccc(-c2cc3nc4n(c(=O)c3s2)CCC4)cc1 | – | – | – | – | – | –
CCC(C)Sc1nc2c(c(=O)[nH]c(=O)n2C)n1CC(O)COc1ccccc1C (stereo unspecified) | ? | ? | – | – | 18.4µM | –
FC(F)Sc1ccc(NC(=S)NC(c2ccccc2)c2ccccc2)cc1 | ? | 3.7µM | ? | – | ? | –
Cc1cc(NS(=O)(=O)c2ccc(NC(=O)COc3ccc(Br)cc3)cc2)nc(C)n1 | ? | 18µM | ? | – | ? | –
Cc1cc(=O)oc2cc(O[C@@H]3O[C@H](C(=O)O)[C@@H](O)[C@H](O)[C@H]3O)ccc12 | · | · | · | · | · | –
CCCN(C(=O)c1sc2nc3n(c(=O)c2c1C)CCCC3)c1ccccc1C | ? | · | · | · | ? | –
Cc1ccc(NC(=O)CN(C)S(=O)(=O)c2ccc3c(c2)n(C)c(=O)c(=O)n3C)cc1C | – | · | · | · | – | –
CCn1cc(C(=O)O)c(=O)c2cc(F)c(N3CCN(C(=S)Nc4ccccc4OC)CC3)cc21 | ? | – | – | – | – | –
COc1ccccc1CNS(=O)(=O)c1ccc(F)c(C(=O)Nc2cc(Cl)ccc2OC)c1 | · | · | · | · | · | –
COc1ccc(S(=O)(=O)NCC(c2ccco2)N2CCN(c3ccccc3F)CC2)cc1C (stereo unspecified) | · | · | · | · | · | –
Cc1ccc(C)c2c1cc(C)c1nnc(SCC(=O)Nc3nc4c(s3)CCCC4)n12 | – | 20.6µM | – | – | – | –
COc1ccc(N2CCN(C(=O)CN=C3NS(=O)(=O)C(c4ccc(C)cc4)=C3C)CC2)cc1 | – | – | – | · | 3.7µM | –
COc1ccc(Nc2nc(N)nc(CSC(=S)N3CCOCC3)n2)cc1 | – | – | ? | – | – | –
CCN1c2ccccc2-c2nc(SCC(=O)Nc3c(C)cc(C)cc3C)ncc2S1(=O)=O | 10µM | · | · | · | 4.6µM | –
Cc1cccc(NC(=O)c2ccc(S(=O)(=O)NCc3cccnc3)cc2)c1 | ? | – | – | – | 20.6µM | –
C=CCn1c(Sc2nncn2C)nc2c1c(=O)[nH]c(=O)n2C | – | – | – | – | – | –
Cc1ccc(Nc2nnc(-c3ccc(C)c(S(=O)(=O)N4CCOCC4)c3)c3ccccc23)c(C)c1 | · | · | · | · | · | –
O=C(CCl)NCCN1C(=O)S/C(=C\c2cccnc2)C1=O | ? | ? | ? | – | – | –
CCN(CC)c1ccc(S(=O)(=O)N2CCCCC2)cc1NC(=O)CSCc1c(C)noc1C | 23µM | – | – | – | – | –
CCOC(=O)N1CCc2c(sc3c2c(=O)n(Cc2ccccc2)c(=O)n3Cc2c(F)cccc2Cl)C1 | · | · | · | · | · | –
CCOC(=O)c1[nH]c(C)c(CCC(=O)Nc2ccc(Br)c(C)c2)c1C | – | · | · | · | – | –
O=S(=O)(c1ccc2c(c1)C(=NO)c1cc(S(=O)(=O)N3CCCCC3)ccc1-2)N1CCCCC1 | 1.2µM | 2.1µM | 12µM | – | 5.2µM | –[11.4 µM]
c1ccc(OCCn2c(-c3ccco3)nc3ccccc32)cc1 | – | – | – | – | – | ?
